A selection: hits, their analogues and other compounds. The true share with any hit is near 19%.
DT40 TDP1 no CPT: qHTS for Inhibitors of human tyrosyl-DNA phosphodiesterase 1 (TDP1): qHTS in cells in absence of CPT; Potency, µM (highest dose often 46.2 µM), for inactives: at the highest dose activity change, negative = growth inhibition, most hits filed as inhibitors; AID 686978, 2013; DT40 Tdp1-/- hTDP1 cells, no CPT, ATP luminescence, 48 h; 420,000 tested, 15% active; further: potency means the concentration at half of the fitted maximal effect; on the % scale 0 is the no-effect control and ±100 the full control effect; nearly all actives have a fitted effect of over 55% in size
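Chicken DT40 Tdp1-/- cells complemented with human TDP1, screened without camptothecin (DMSO vehicle only), 400 cells/well. Compounds pin-transferred, cells incubated at 37 °C for at least 48 hr. Growth read as ATP-dependent luminescence (CellTiter-Glo, 30 min at RT).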
SW480 rereplic: A quantitative high throughput screen for small molecules that induce DNA re-replication in SW480 colon adenocarcinoma cells | 340,000 tested, 1.8% active | SW480 DNA re-replication, Hoechst DNA content imaging, 48 h | Potency, µM (series often up to 46.1 µM), for inactives: at the highest dose re-replication activation, most hits filed as activators; further: potency means the concentration at half of the fitted maximal effect; % of control where 0% means no effect; nearly all actives have a fitted effect of over 55% in size
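SW480 cells exposed to compounds for 48 hr at 37 C, 5% CO2, then Hoechst-stained 40 min. Nuclear DNA content imaged by fluorescence scanning (405 nm excitation, 500-530 nm emission); re-replication scored as increased high-intensity nuclei.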
DT40 TDP1 CPT: qHTS for Inhibitors of human tyrosyl-DNA phosphodiesterase 1 (TDP1): qHTS in cells in presence of CPT; chicken DT40 Tdp1-/-;hTDP1 cells + 20 nM CPT, ATP luminescence, 48 h; Potency, µM (doses to about 46.2 µM), for the others: at the top dose activity change, negative = growth inhibition, actives largely listed as inhibitors; 420,000 tested, 12% active; AID 686979, 2013; further: potency means the concentration at half of the fitted maximal effect; on the % scale 0 is the no-effect control and ±100 the full control effect; nearly all actives have a fitted effect of over 55% in size
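Chicken DT40 Tdp1-/- cells stably complemented with human TDP1 were seeded at 400 cells/well in medium containing 20 nM camptothecin, exposed to pin-transferred compounds, and grown at 37 °C for at least 48 hr. Viability was read as ATP luminescence.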
BCR signal inh: qHTS Assay to Find Inhibitors of Chronic Active B-Cell Receptor Signaling; ABC-DLBCL IkBa-CBG/CBR reporter, luminescence ratio, 4 h; Potency, µM (top dose mostly 46.1 µM), for inactives: at the highest dose activity change, negative = inhibition, actives largely listed as inhibitors; 340,000 tested, 0.05% active; AID 493014, 2011; active means well fitted inhibition curve with a large enough effect in the signal ratio, with a control signal flat, not every such curve was filed as active; inconclusive means small, poorly fitted or top-dose-only effect, or effect the other way, or a change in a side signal; the % refers to the signal ratio;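 further: potency means the concentration at half of the fitted maximal effect; plate controls were basal doxycycline-induced cells for no effect and cells given 10 µM MG132 for full effect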
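Concentration-response series (up to 46 uM) were applied to TMD8 dual-reporter cells for 4 h at 37C with doxycycline. Green/red ratio, after filter-overlap correction, defined %Activity; red signal alone was normalised to basal cells and zero luminescence.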
MCF10A rerep: A quantitative high throughput screen for small molecules that induce DNA re-replication in MCF 10a normal breast cells. Potency, µM (top dose mostly 46.1 µM), for the others: at the highest dose activity, positive = re-replication, hits mostly activators. 350,000 tested, 2.9% active. MCF 10A DNA re-replication, Hoechst nuclear intensity, 48 h; further: potency means the concentration at half of the fitted maximal effect; % of control where 0% means no effect; nearly all actives have a fitted effect of over 50% in size
IL1B secr inh: qHTS for Inhibitors of Inflammasome Signaling: IL-1-beta AlphaLISA Primary Screen; THP-1 LPS/ATP IL-1B secretion, AlphaLISA, 16 h; active compounds read low; activity change, % at 57.5 µM; 360,000 tested, 4.7% active; AID 743279, 2014; in the data active means activity change below about -50%; inconclusive means mostly about -30% to -49%; further: on the % scale 0 is the no-effect control and ±100 the full control effect
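THP-1 cells pretreated 1 hr with compounds (up to 57.5 uM final), then stimulated with LPS (250 ng/mL final) plus ATP (1.25 mM final); secreted IL-1B measured by AlphaLISA after 16 hr, decreased signal indicating inhibition.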
An asterisk follows results filed as active; ? = inconclusive; / = no result shown; [ ] = remark or other dose. Unless noted, the call rests on the fitted dose curve; in most records, active means well fitted curve in the direction sought with a large enough effect; inconclusive means small, poorly fitted or top-dose-only effect, or another doubt; inactive means no such curve, though single readings can be large; an effect the other way counts as inactive or inconclusive.

SMILES | DT40 TDP1 no CPT | SW480 rereplic | DT40 TDP1 CPT | BCR signal inh | MCF10A rerep | IL1B secr inh
O=C(Nc1ccc(Cl)cc1)NC1CCCCC1Cc1ccco1 (configuration not stated) | 18.4µM* | 24.4% | ? | -2.5% | ? | -7.9
CS(=O)(=O)N1CCC2(CCCN(C(=O)Nc3cccc(C#N)c3)C2)CC1 | 0.3% | / | -0.5% | / | / | /
COc1ccc(C(=O)c2sc(Nc3ccccc3)nc2N)cc1 | ? | ? | ? | ? | ? | -76.9*
CCOC(=O)c1ccc(NC(=O)c2cc(=O)c3cc(CC)ccc3o2)cc1 | -15.1% | / | -0.2% | / | / | /
COCc1nnc(NC(=O)CS(=O)(=O)c2ccc(C)cc2)s1 | -11.4% | -5.9% | 1.4% | -1.1% | 12.4% | 11.6
Fc1ccccc1Nc1c2c(nc3ccccc13)CCC2 | 20.6µM* | / | ? | / | / | /
CCCCn1c(NCc2ccc(N(C)C)cc2)nc2ccccc21 | 25.9µM* | -2.2% | 25.9µM* | -8.0% | 18.4% | ?
NC1=NC2(CCCCC2)N=C(Nc2ccc(Br)cc2)N1 | ? | -49.7% | ? | ? | 12.0% | -101.7*
CCOc1ccc(CC(=O)Nc2nnc3n2CCS3)cc1 | -24.8% | / | -2.5% | / | / | /
COc1ccccc1CNC(=O)c1cnc(SC)nc1C | 14.6µM* | / | 23.1µM* | / | / | /
CC(C)(C)OC(=O)C[C@@H]1C/C=C\C[C@@H](CC(=O)N[C@H](CO)Cc2ccccc2)C(=O)NC[C@H](c2ccccc2)OC1=O | ? | -3.6% | ? | -0.4% | 7.8% | 11.2
CC(C)N(CCCNC(=O)Cn1c(=O)c2cccn2c2ccccc21)Cc1ccccc1 | -15.5% | ? | 18.4µM* | -1.1% | 4.2% | -0.5
COc1cccc(CC(=O)NCc2ccc3c(c2)CCN3C(C)=O)c1 | -26.2% | / | -10.1% | ? | / | /
CCC(C(=O)OCC(=O)Nc1ccc(C)c(S(=O)(=O)N2CCOCC2)c1)c1ccccc1 (configuration not stated) | ? | 16.4% | 11.6µM* | ? | 10.7% | -0.7
CCN(CC)c1ccc(C(=O)NNC(=O)CNC(=O)c2cccs2)cc1 | -7.8% | -1.5% | -0.6% | -5.8% | -4.3% | -7.7
O=C(Nc1ccccc1N1CCN(C(=O)c2ccc(Cl)cc2)CC1)c1ccc2c(c1)OCO2 | -45.3% | 8.4% | -53.8% | 20.1% | 10.1% | 8.6
N#CCc1c(C#N)c(N)nc(N2CCN(Cc3ccc4c(c3)OCO4)CC2)c1C#N | 11.6µM* | 8.9% | ? | 7.2% | 16.4µM* | -28.3
CCN(C(=O)C1CCCN1S(=O)(=O)c1ccc2c(c1)n(C)c(=O)c(=O)n2C)c1ccccc1 (configuration not stated) | -9.4% | -2.3% | -29.4% | 6.7% | 1.8% | 2.7
Cc1ccc(NC(=O)CCCn2c(=O)c3cccn3c3ccccc32)c(Cl)c1 | 11.6µM* | / | 14.6µM* | / | / | /
Cc1c(C(=O)N2CCN(Cc3ccc4c(c3)OCO4)CC2)sc2ncnc(N3CCN(c4ccccc4F)CC3)c12 | 8.2µM* | 11.8% | 18.4µM* | ? | -4.0% | ?
O=C(Nc1cccc(C(F)(F)F)c1)Nc1nnc(N2CCCCCC2)s1 | 5.8µM* | / | ? | / | / | /
COCCNC(=O)Cc1ccc(NC(=O)N2CCCCc3ccccc32)cc1 | -10.3% | / | 0.3% | / | / | /
O=C(Nc1c(F)cc(F)cc1Br)c1cc(S(=O)(=O)N2CCN(c3ccccn3)CC2)ccc1F | 25.9µM* | -2.5% | ? | -0.7% | 2.0% | -25.6
COc1ccc(C)cc1Nc1n[n+](-c2ccccc2)c(-c2ccc(N(C)C)cc2)s1 | 20.6µM* | ? | 10.3µM* | -12.7% | ? | -66.9*
COc1ccc(CNC(=S)Nc2ccccc2)cc1Cl | -9.6% | -3.5% | -22.2% | ? | 7.9% | ?

Screening data deposited in PubChem BioAssay by National Center for Advancing Translational Sciences (NCATS).
